# Measured values reported in PubChem BioAssay (NCI).
# About 79,000 compounds went through this panel and 15% of them were active in at least one assay; those are over-represented in the sample as a whole. Unmarked numbers belong to inactive results. Active and inactive are the calls of the source. No stated cut-off is given here; in the data, active means growth inhibition above about 70%; inactive means the rest.
# Experiments:
# [1] = NCI Yeast Anticancer Drug Screen. Data for the rad50 strain (AID 155);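 further: 0% = growth of vehicle-only cultures of the same strain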; conditions: S. cerevisiae rad50 strain growth inhibition; at 50.0 µM; active compounds read high
# Method in brief: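 Compounds were tested on a yeast strain with an engineered DNA damage repair alteration; the reported value is growth inhibition normalised to vehicle treatment.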
# [2] = NCI Yeast Anticancer Drug Screen. Data for the mec2-1 strain (AID 157); conditions: S. cerevisiae mec2-1 strain, at 50.0 µM, active compounds read high
# Method in brief: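 Growth inhibition is read against vehicle-treated controls after compound exposure of the mec2-1 yeast strain, which is defective in DNA damage repair or cell cycle control.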
# [3] = NCI Yeast Anticancer Drug Screen. Data for the sgs1 mgt1 strain (AID 161);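 further: 0% = growth of cultures given vehicle only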; conditions: S. cerevisiae sgs1 mgt1 strain, at 50.0 µM, active compounds read high
# Method in brief: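 Growth of a repair-deficient yeast mutant was monitored after compound treatment and expressed as inhibition relative to vehicle-treated cultures.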
# [4] = NCI Yeast Anticancer Drug Screen. Data for the cln2 rad14 strain (AID 165);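 further: 0% = growth equal to vehicle treated cultures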; conditions: S. cerevisiae cln2 rad14 strain, at 50.0 µM, active compounds read high
# Method in brief: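 Growth inhibition, relative to vehicle-treated controls, is the read-out. The test organism is a yeast strain with defined genetic alterations, cln2 rad14.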
# [5] = NCI Yeast Anticancer Drug Screen. Data for the bub3 strain (AID 167); conditions: S. cerevisiae bub3 mutant strain, at 50.0 µM, active compounds read high
# Method in brief: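 Growth of a checkpoint-deficient yeast mutant is measured after compound exposure. Values represent inhibition relative to vehicle.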
# [6] = NCI Yeast Anticancer Drug Screen. Data for the mlh1 rad18 strain (AID 175); conditions: S. cerevisiae mlh1 rad18 strain growth inhibition; at 50.0 µM; active compounds read high
# Method in brief: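 Cells of a genetically altered yeast strain, deficient in DNA damage repair, were treated with compound. Their growth was then compared with that of vehicle-treated cultures to give inhibition.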
Structure (SMILES),growth inhibition [1],growth inhibition [2],growth inhibition [3],growth inhibition [4],growth inhibition [5],growth inhibition [6]
CCOC(=O)CN1C(=O)CCC1=O,-6.6%,2.55%,-1.2%,-3.5%,1.45%,-5.95%
CCCCCNC(=O)Nc1cccc(Cl)c1C,-1.4%,6.75%,3.55%,11.4%,16.6%,-20.6%
O=C(O)CN(CC(=O)O)CC(=O)O,-9.7%,-23.6%,-34.4%,-11.8%,-17.1%,32.1%
O=C1CNC(=O)N1c1ccccc1,7.35%,5.75%,4.4%,-9.2%,5.65%,3.8%
CC(=O)OCC1OC(n2nc(C#N)c(C#N)n2)C(OC(C)=O)C1OC(C)=O (stereo unspecified),37.9%,-3%,3.15%,8.05%,-5.85%,1.15%
N#C/C(=N\Nc1ccc(F)cc1)C(=O)C1CC1,9.1%,9.05%,5.8%,11.3%,4.3%,11.7%
CC1(C)CC(Nc2ccccc2)=CC(=Nc2ccccc2)S1,-13.1%,-11.2%,-3.55%,-25.2%,-32.5%,-14.2%
O=S(=O)(O)C(c1ccccc1)C(O)c1ccccc1 (stereo unspecified),0.95%,-8.95%,-14.4%,-25.2%,-20.9%,-0.25%
COC(=O)CC1C(OC)OC23CCC1C2(C)CCC1C3CCC2CC(OC3CCCCO3)CCC21C (stereo unspecified),19.1%,1.15%,9.55%,12.6%,3.2%,18.3%
CCOC(=O)c1[nH]c(Cc2[nH]c(Cc3[nH]c(C(=O)OCC)c(C)c3C(=O)OCC)c(C(=O)OCC)c2C)c(C(=O)OCC)c1C,36.1%,21.2%,45.2%,37.5%,24.7%,8.55%
O=c1c2ccccc2nc(-c2ccc(Br)cc2)n1NC1OC(CO)C(O)C(O)C1O (stereo unspecified),7.05%,3.05%,5.2%,-2.2%,-9.15%,12.6%
CCCCN=CC(Cl)(Cl)C(=O)OCC,-13.2%,-21.6%,-8.35%,4.05%,-10.9%,-19.7%
Cc1ccc(C)c(NC(=O)Oc2ccc(Br)cc2Br)c1,11.4%,5.9%,3.4%,-28.1%,-1%,18.1%
C[n+]1c2ccccc2c(Oc2c3ccccc3[n+](C)c3ccccc23)c2ccccc21,3.8%,11.2%,31.4%,-15.3%,-4.4%,0.1%
O=C([CH-]C(=O)C(F)(F)F)c1ccccc1.O=C([CH-]C(=O)C(F)(F)F)c1ccccc1.O=C([CH-]C(=O)C(F)(F)F)c1ccccc1.[Ru+3],-11.2%,-13.8%,-11.5%,-22.7%,9.8%,4.75%
Cc1ccc(-c2nc(-c3nccc4ccccc34)oc2-c2ccccc2)cc1,-6%,0.45%,-45.4%,-28.4%,-29.7%,5.2%
Cn1cc([N+](=O)[O-])cc1C(=O)Nc1cc(C(=O)Nc2ccc(S(=O)(=O)O)c3cc(S(=O)(=O)O)ccc23)n(C)c1,2.4%,21.4%,14.3%,17.4%,20.4%,11.7%
Cc1ccccc1N(CCC#N)C1=NN(C(=O)CC(=O)Nc2ccccc2)C(c2ccccc2)C1 (stereo unspecified),3%,1%,12.1%,11.7%,0.85%,-7.2%
CC1C(c2ccccc2)OC(c2ccccc2)N1C (stereo unspecified),3.25%,-6.55%,21.4%,55.4%,9.7%,-15.2%
CN(/N=C/c1cccs1)c1ccc([N+](=O)[O-])cc1[N+](=O)[O-],-24.7%,-25.5%,7.05%,-9.35%,-12.8%,-10.8%
CC(C)C1=CC2=C(C(=O)C1=O)C13CCCC(C)(C)C1CC2OC3=O (stereo unspecified),14.3%,-45.1%,23.6%,-12.3%,-2.6%,85.5% (active)

Structure (SMILES),growth inhibition [1],growth inhibition [2],growth inhibition [3],growth inhibition [4],growth inhibition [5],growth inhibition [6]
Cc1nc(Nc2ccccc2Cl)sc1C(=O)CC(=O)C(N)=O,37.1%,20.9%,39.4%,24.1%,2.7%,48.6%
O=C1ON(c2ccccc2)C(c2ccc(OCc3ccccc3)cc2)N1c1ccccc1 (stereo unspecified),42.6%,14%,11.8%,4.35%,27.5%,26.8%
O=c1ncc2ccccc2[nH]1,-19.9%,-10.7%,-9.6%,-4.3%,-12.8%,-23.9%
Cc1ccc(NC(=O)c2ccccc2)cc1,3.75%,4.7%,-2.55%,-16%,2.05%,-0.3%
Cc1ccc(S(=O)(=O)C/C(=N\Nc2ccc([N+](=O)[O-])cc2[N+](=O)[O-])c2ccccc2)cc1,38.4%,-9.45%,17.6%,12.4%,-0.25%,18.7%
CC(C)=C/C(CC(O)(C(F)(F)F)C(F)(F)F)=N\O,-17.2%,4.45%,-6.5%,18.4%,-15.8%,-13.3%
NC(=S)NNc1ccccc1,0.2%,-5.8%,-0.05%,-6.7%,-2.6%,-5.3%
Cc1ccc(NC(=NCCCN(C)C)C(c2ccccc2)c2ccccc2)cc1,-2.7%,-0.25%,-5.4%,0.4%,11.4%,13.4%
CC(=O)OC1CCC2(C)C3C/C(=N\O)C4(C)C(C(C)OC(C)=O)CCC4C3CCC2(C)C1 (stereo unspecified),95.3% (active),96.7% (active),96% (active),91.8% (active),93.2% (active),95.9% (active)
CC1Cc2c([nH]c(=O)n(C)c2=O)O1 (stereo unspecified),1.15%,8.2%,8.4%,-1.5%,-21.1%,2.1%
O=C(O)CN1C(=O)c2ccc([N+](=O)[O-])cc2C1=O,-3.65%,-0.2%,2.3%,-8.2%,-16.5%,4.25%
CSCCCN(CCCSC)CCCSC,-12.6%,-12.9%,-0.3%,5.5%,4.5%,-26.6%
O=C(NC1CCCCC1)OC/C=C\c1ccccc1,7.2%,-12.7%,-7.8%,-6.95%,12.3%,3.8%
Cn1c(=O)c(C(c2ccccc2)c2c(O)c3ccccc3n(C)c2=O)c(O)c2ccccc21,12.1%,6.5%,-19.2%,-34%,2.8%,15.8%
CC(C)CCCC(C)C1CCC2C3CCC4=CC(=O)C=CC4(C)C3CCC12C (stereo unspecified),45.1%,35.2%,47.6%,19.1%,0.85%,41%
CC1=C(CCC(C)N)C(C)(C)CCC1 (stereo unspecified),29%,14.7%,28%,7.75%,11.4%,12.8%
COCCOCOC(C)(C)[C@H](CCO)O[Si](c1ccccc1)(c1ccccc1)C(C)(C)C,91.9% (active),96.5% (active),37.6%,91.6% (active),91.4% (active),95.8% (active)
Nc1cccc(OCc2nc(N)nc(N)c2-c2ccc(Cl)cc2)c1,-14%,-14.4%,-48.9%,-6.6%,-36%,-20.9%
O=C(Oc1cccc2ccccc12)c1cccnc1,-1.45%,-2%,6.4%,-38%,19.7%,31.3%
NC(=O)Nc1ccc(Cl)cc1[N+](=O)[O-],-4.35%,-8.5%,17.6%,-46.5%,-6.45%,-7.1%
